Results as given in PubChem BioAssay AID488893 (Broad Institute, 2010).
Entries with a potency or affinity are not part of this list. Activity calls are given as the source filed them.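 Rule for the calls: active = falling signal whose fitted half-maximal dose is at most ten times the top valid tested dose; inconclusive = flat curve with 30 to 70% inhibition, or poor fit; inactive = the rest, including changes in the wrong direction.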

Assay: Candida albicans growth inhibition, compound alone, dose response, counter-screen for antifungal drug resistance project, CaCi-2 strain, Alamar Blue, dry powder, set 2 (AID 488893)
Conditions: C. albicans CaCi-2 (fluconazole-resistant clinical isolate) growth, Alamar Blue fluorescence, 48 h; series mostly up to 26 µM; activity change, negative = inhibition: at the top concentration

Row | SMILES | activity change, negative = inhibition
1 | O=C(c1ccc(Cl)cc1)N1CCN(c2ncnc3ccccc23)CC1 | 19.6% (inactive)
2 | COc1cccc2c(N3CCN(C(=O)c4ccc(Cl)cc4)CC3)cc(C)nc12 | 5.94% (inactive)
3 | O=C(c1ccc(Cl)cc1)N1CCN(c2cccnc2)CC1 | -12.4% (inactive)
4 | CCCC(=O)N1CCN(c2ccnc3cc(Cl)ccc23)CC1 | -11.4% (inactive)
5 | Cc1cc(N2CCN(C(=O)c3ccc(Cl)cc3)CC2)c2ccc(F)cc2n1 | 19.2% (inactive)
6 | O=C(c1ccc(Cl)cc1)N1CCN(c2ncnc3nc[nH]c23)CC1 | -10.8% (inactive)
7 | Cc1cc(N2CCN(C(=O)c3ccc(Cl)cc3)CC2)c2ccccc2n1 | 0.168% (inactive)
8 | Clc1ccc2c(N3CCNCC3)ccnc2c1 | 10.6% (inactive)
9 | O=C(c1ccc(Cl)cc1)N1CCN(c2ccccn2)CC1 | -10.9% (inactive)
10 | O=C(c1ccc(Cl)cc1)N1CCCN(c2ccnc3cc(Cl)ccc23)CC1 | 2.42% (inactive)
11 | N#Cc1ccc(N2CCN(C(=O)c3ccc(Cl)cc3)CC2)nc1 | 16.7% (inactive)
12 | O=C(C1CCC1)N1CCN(c2ccnc3cc(Cl)ccc23)CC1 | 44.9% (inactive)
